This passage reports outcome and Potency results from PubChem BioAssay (NCATS).

The target in assay [1] is Mitogen-activated protein kinase 10 (Mus musculus) (UniProt Q61831). Briefly: JNK3 AlphaScreen Assay (AID 530; active means well fitted curve in either direction with a large enough effect, not every such curve was filed as active;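 further: kinase came from lysate of stimulated human HepG2 cells; signal reports phosphorylation of biotinylated GST-cJun 1-79 at Ser73 with 10 µM ATP; series mostly up to about 57 µM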). In outline: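 qHTS format: compounds tested as titrations against IL-1beta/TNF-alpha-activated HepG2 lysate JNK3 with biotin-GST-cJun substrate and 10 uM ATP at room temperature. Loss of anti-phospho-cJun AlphaScreen signal indicates inhibition.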
Assay [2] addresses Cytochrome P450 3A4 (Homo sapiens) (UniProt P08684). Briefly: qHTS Assay for Inhibitors and Substrates of Cytochrome P450 3A4 (AID 884). Further: potency means the concentration at half of the fitted maximal effect; nearly all actives have a fitted effect of over 50% in size. In outline:
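20 nM human CYP3A4 with 25 uM Luciferin-PPXE (at KM) in 200 mM KPO4, preincubated 10 min with compound; NADPH regeneration started a 60 min RT reaction. Luciferin detected by luminescence, normalized to 57 uM ketoconazole as full inhibition.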

For assay [3] the target is unchanged. Briefly: qHTS Assay for Activators of Cytochrome P450 3A4 (AID 885). Further: nearly all actives have a fitted effect of over 65% in size. In outline: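 Human CYP3A4 (20 nM) with Luciferin-PPXE at 25 uM (its KM) in 200 mM KPO4; 10 min compound preincubation, then NADPH regeneration and 60 min reaction at RT. Luciferin read by luminescence; normalized to 57 uM ketoconazole full inhibition.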
In assay [4] the target is DNA dC->dU-editing enzyme APOBEC-3G (Homo sapiens) (UniProt Q9HC16). Briefly: qHTS for inhibitors of Vif-A3G interactions: Validation (AID 588379). The method, boiled down: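 HeLa cells stably expressing Vif and A3G-eYFP, 700 cells/well, incubated overnight at 37 deg C, then exposed to compound overnight at 37 deg C. Inhibition of Vif-mediated degradation read as increased yellow fluorescence (Ex 488/Em 500-530) by laser-scanning cytometry.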
Chain of DNA dC->dU-editing enzyme APOBEC-3G (Homo sapiens) (Q9HC16 whole entry, looked up): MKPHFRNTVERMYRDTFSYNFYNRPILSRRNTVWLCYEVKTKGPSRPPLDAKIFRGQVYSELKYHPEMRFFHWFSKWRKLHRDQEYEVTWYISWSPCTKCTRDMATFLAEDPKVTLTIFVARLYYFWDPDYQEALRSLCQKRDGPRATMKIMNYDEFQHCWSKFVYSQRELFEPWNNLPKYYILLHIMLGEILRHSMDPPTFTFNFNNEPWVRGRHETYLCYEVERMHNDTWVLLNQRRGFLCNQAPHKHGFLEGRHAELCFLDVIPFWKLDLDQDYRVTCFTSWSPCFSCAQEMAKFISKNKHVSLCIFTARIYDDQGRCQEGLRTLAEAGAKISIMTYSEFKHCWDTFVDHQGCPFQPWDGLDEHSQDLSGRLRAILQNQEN

For assay [5], the target named is Lethal(3)malignant brain tumor-like protein 1 (Homo sapiens) (UniProt Q9Y468). Briefly: qHTS Assay for the Inhibitors of L3MBTL1: Hit Validation (AID 540279). Further: potency means the concentration at half of the fitted maximal effect; nearly all actives have a fitted effect of over 70% in size. To be noted: L3MBTL1 methyl-lysine binding inhibition, biochemical qHTS. The method, boiled down:
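L3MBTL1 (50 nM final) preformed 30 min with biotinylated H3(1-15)K9me1 peptide (75 nM), then compound 30 min at room temperature. Streptavidin donor and nickel chelate acceptor AlphaScreen beads (10 ug/mL each final) added for 30 min before read.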

Assay [6] has as its target DNA polymerase iota (Homo sapiens) (UniProt Q9UNA4). Briefly: qHTS for Inhibitors of Polymerase Iota: Confirmatory Assay for Cherry-picked Compounds (AID 720496). Further: potency means the concentration at half of the fitted maximal effect. To be noted: Pol iota primer extension, TAMRA/BHQ fluorescence. The method, boiled down: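 Human Pol iota (10 nM) was preincubated 15 min at room temperature with compound, then started with 50 nM TAMRA/BHQ-2 quenched primer-template substrate. Fluorescence (ex 525/em 598 nm) was read at 0 and 10 min.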

In assay [7] the target is Flap endonuclease 1 (Homo sapiens) (UniProt P39748). Briefly: qHTS Assay for the Inhibitors of FEN1: Confirmatory Assay for Cherry-picked Compounds (AID 720498). Further: potency means the concentration at half of the fitted maximal effect; nearly all actives have a fitted effect of over 60% in size. Particulars: FEN1 flap cleavage, TAMRA/BHQ2 fluorogenic DNA substrate. The method, boiled down: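 FEN1 at 10 nM was preincubated with compound for 15 min at room temperature, then 50 nM (final) double-flap DNA substrate was added. TAMRA fluorescence released from the BHQ-2-quenched flap was read at 0 and 15 min (ex 525/em 598 nm).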
Chain of Flap endonuclease 1 (Homo sapiens) (P39748 whole entry, looked up): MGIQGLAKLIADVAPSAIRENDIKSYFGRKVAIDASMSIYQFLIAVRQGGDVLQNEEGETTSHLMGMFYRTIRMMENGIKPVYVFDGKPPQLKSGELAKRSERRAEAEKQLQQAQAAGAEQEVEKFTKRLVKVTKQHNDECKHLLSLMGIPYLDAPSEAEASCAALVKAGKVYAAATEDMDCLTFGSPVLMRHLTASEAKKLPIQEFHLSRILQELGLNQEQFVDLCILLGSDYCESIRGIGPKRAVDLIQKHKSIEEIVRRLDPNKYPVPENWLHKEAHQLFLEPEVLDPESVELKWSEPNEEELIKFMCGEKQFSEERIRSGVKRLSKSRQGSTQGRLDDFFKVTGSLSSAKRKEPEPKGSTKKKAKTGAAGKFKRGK

In assay [8] the target is DNA polymerase eta (Homo sapiens) (UniProt Q9Y253). Briefly: qHTS for Inhibitors of Polymerase Eta: Confirmatory Assay for Cherry-picked Compounds (AID 720502). Further: potency means the concentration at half of the fitted maximal effect. Particulars: Pol eta primer extension, TAMRA/BHQ fluorescence, 10 min. The method, boiled down:
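Strand-displacement fluorescence (525 nm excitation, 598 nm emission) was read kinetically at 0 and 10 min after adding 50 nM final TAMRA-reporter/BHQ-2-template substrate. Beforehand, 10 nM Pol eta had been exposed to compound for 15 min at room temperature.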

Assay [9] can be described thus: qHTS Assay for the Inhibitors of L3MBTL1: Hit Validationin AlphaScreen Counterscreen (AID 602224). The method, boiled down: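 Primary-screen actives were tested against a bead-bridging control: 1 nM biotinylated His6 joined streptavidin donor and nickel acceptor beads (10 ug/mL each). Incubations were 15 min with compound, then 30 min with beads, both at room temperature.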

Records with an inconclusive call do not appear. The list shows a part of the results. A call without a number means that no potency is given here. Calls of active or inactive are those of the source. Unless noted, the call rests on the fitted dose curve; in most records, active means well fitted curve in the direction sought with a large enough effect; inconclusive means small, poorly fitted or top-dose-only effect, or another doubt; inactive means no such curve, though single readings can be large; an effect the other way counts as inactive or inconclusive.

Chain of DNA polymerase iota (Homo sapiens) (Q9UNA4 whole entry, looked up): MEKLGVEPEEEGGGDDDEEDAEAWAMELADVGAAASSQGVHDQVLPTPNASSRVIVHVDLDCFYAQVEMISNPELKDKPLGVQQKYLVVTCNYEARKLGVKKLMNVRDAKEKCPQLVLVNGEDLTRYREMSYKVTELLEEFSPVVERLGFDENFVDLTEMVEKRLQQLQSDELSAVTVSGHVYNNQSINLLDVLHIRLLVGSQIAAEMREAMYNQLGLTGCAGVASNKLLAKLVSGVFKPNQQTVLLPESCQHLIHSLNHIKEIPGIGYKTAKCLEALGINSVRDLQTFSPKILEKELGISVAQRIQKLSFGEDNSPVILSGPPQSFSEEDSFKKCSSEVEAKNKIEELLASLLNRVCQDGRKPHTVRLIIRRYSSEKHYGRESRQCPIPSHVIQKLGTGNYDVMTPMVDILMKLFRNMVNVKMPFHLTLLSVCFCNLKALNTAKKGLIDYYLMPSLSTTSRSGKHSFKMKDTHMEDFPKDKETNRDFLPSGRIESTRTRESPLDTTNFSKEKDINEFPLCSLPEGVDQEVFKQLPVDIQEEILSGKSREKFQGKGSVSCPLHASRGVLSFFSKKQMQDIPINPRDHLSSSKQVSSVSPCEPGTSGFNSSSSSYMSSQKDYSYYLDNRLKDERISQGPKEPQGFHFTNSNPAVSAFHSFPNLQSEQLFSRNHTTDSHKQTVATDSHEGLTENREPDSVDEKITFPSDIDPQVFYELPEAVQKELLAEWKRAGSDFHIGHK
Chain of Cytochrome P450 3A4 (Homo sapiens) (P08684 whole entry, looked up): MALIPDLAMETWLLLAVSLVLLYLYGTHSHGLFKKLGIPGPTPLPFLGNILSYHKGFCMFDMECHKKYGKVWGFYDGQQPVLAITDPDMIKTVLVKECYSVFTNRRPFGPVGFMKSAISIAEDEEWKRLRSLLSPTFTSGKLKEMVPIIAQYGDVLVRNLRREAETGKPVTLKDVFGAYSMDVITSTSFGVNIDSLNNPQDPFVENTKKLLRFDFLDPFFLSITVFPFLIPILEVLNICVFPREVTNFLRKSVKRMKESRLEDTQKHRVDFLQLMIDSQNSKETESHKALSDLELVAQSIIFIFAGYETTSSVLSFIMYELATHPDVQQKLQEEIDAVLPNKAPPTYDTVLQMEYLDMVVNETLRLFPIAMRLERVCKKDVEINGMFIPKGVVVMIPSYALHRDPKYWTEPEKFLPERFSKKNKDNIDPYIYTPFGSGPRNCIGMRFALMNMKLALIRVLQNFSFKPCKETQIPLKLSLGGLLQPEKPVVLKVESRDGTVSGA
Chain of Lethal(3)malignant brain tumor-like protein 1 (Homo sapiens) (Q9Y468 whole entry, looked up): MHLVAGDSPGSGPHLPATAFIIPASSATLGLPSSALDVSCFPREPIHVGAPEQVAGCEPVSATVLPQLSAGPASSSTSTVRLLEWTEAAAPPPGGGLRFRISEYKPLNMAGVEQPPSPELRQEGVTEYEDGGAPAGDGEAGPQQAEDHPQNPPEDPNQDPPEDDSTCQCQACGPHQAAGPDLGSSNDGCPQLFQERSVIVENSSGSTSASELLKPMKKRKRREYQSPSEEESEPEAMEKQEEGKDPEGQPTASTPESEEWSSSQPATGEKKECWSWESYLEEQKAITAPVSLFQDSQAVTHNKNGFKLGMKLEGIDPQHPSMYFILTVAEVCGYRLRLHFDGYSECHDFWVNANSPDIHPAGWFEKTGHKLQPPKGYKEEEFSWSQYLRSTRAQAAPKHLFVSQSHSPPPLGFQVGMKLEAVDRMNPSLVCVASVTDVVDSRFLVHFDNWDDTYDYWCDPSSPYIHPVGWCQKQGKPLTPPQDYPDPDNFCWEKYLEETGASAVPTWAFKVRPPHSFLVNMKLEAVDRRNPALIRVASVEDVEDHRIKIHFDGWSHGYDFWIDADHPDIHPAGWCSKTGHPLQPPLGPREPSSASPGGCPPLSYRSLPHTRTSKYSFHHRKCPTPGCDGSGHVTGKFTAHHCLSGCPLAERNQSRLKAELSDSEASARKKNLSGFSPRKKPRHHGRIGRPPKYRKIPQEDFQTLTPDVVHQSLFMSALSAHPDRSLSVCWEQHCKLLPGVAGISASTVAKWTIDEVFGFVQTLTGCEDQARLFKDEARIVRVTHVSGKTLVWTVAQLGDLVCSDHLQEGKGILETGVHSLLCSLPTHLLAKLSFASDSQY
Chain of DNA polymerase eta (Homo sapiens) (Q9Y253 whole entry, looked up): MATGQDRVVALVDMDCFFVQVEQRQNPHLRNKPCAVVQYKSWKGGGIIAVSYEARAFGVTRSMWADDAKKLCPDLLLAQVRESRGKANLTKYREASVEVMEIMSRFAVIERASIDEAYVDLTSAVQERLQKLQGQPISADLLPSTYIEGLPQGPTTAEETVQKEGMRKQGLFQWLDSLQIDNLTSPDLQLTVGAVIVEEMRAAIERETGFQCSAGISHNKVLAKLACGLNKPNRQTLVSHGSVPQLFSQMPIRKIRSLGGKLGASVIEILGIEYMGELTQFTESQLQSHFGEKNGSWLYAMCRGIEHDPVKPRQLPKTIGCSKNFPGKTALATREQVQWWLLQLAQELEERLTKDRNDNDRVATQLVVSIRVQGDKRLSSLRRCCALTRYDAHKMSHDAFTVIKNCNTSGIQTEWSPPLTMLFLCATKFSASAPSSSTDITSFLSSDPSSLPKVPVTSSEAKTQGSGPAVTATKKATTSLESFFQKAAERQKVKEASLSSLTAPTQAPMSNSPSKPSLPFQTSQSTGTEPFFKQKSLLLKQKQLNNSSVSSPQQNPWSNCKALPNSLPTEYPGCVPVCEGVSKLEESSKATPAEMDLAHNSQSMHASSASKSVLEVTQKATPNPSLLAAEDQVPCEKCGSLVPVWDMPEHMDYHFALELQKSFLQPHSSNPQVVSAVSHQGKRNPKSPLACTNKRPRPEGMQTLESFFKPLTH

For the molecule `CCCCCCN(C(=O)CCCCCN1C(=O)NC(c2ccc(-c3ccccc3)cc2)C(C(=O)OCc2ccccc2)=C1C)C(C)C(=O)NCCCC` (stereo unspecified), the molecule was classed as inactive in assay [1]. Besides, the Potency in assay [2] was 3.16 µM (active). In assay [3], the Potency result was “inactive”.

Regarding `COC(=O)c1ccc(C(NC(=O)OCc2ccccc2)/C(=C/[C@@H](C)C(=O)Nc2ccccc2)c2cccnc2)cc1` (stereo partly specified), the molecule was called inactive in [1]. The Potency in [2] is 1.58 µM (active). For the same molecule, the Potency result in [3] is “inactive”.

Regarding `COC(=O)c1ccc(C(NC(=O)OCc2ccccc2)/C(=C/[C@@H](C)C(=O)NCc2ccccc2)c2cccnc2)cc1` (stereo partly specified), the result in [1] was inactive. The Potency in assay [2] is 3.98 µM (active). For the same molecule, in assay [3], the Potency entry is “inactive”.

`COC(=O)CCCCCN1C(=O)NC(CC2CC2)C(C(=O)OCc2ccccc2)=C1C` (stereo unspecified): the result in [1] was inactive. The Potency result in assay [3] is “inactive”.

In the case of `CC1=C(C(=O)OCc2ccccc2)C(c2ccc(C3CCCCC3)cc2)NC(=O)N1CCCCCC(=O)O` (stereo unspecified), in assay [1], the call was inactive. The Potency result in [3] was “inactive”.

With `CC(=O)N1CC=CC1(CC(C)C)C(=O)NCc1ccc(C)o1` (stereo unspecified), in assay [1], the call was inactive. In addition, the Potency result in [3] was “inactive”.

For the molecule `COC(=O)c1ccc(C(/C=C/[C@@H](C)C(=O)NCCN2CCCC2)NC(=O)OCc2ccccc2)cc1` (stereo partly specified), the call in assay [1] was inactive. Also, in assay [2], the Potency was 10 µM (active). Also, in [3], the Potency entry is “inactive”.

Take `COC(=O)c1ccc(C(NC(=O)OCc2ccccc2)/C(I)=C/[C@@H](C)C(=O)NCC2CC2)cc1` (stereo partly specified): in [1], the call was inactive. For the same molecule, the Potency in assay [2] is 3.98 µM (active). Moreover, the Potency entry in assay [3] was “inactive”.

`COC(=O)c1ccc(C(NC(=O)OCc2ccccc2)/C(C)=C/[C@@H](C)C(=O)NCCO)cc1` (stereo partly specified): in assay [1], the result was inactive. Moreover, the Potency in assay [2] was 2.51 µM (active). Moreover, in [3], the Potency result was “inactive”.

As for `CC1(C(=O)NCCc2c[nH]c3ccccc23)C=CCN1C(=O)c1ccccc1` (stereo unspecified), the molecule was called inactive in assay [1]. In assay [2], the Potency was 10 µM (active). Further, in assay [3], the Potency entry is “inactive”.

In the case of `CNC(=O)[C@@]1(C)C=C[C@@H](Cc2ccccc2)N1C(=O)OC`, in [1], the molecule was called inactive. Besides, the Potency result in assay [3] was “inactive”.

Turning to `COC(=O)[C@@]1(C)C=C[C@@H](Cc2ccccc2)N1C(C)=O`, the molecule was called inactive in assay [1]. Further, the Potency entry in assay [3] was “inactive”.

As to `CCCCNC(=O)C(c1ccc(OCC(=O)OC)c(C(=O)OC)c1)N(CCC1=CCCCC1)C(=O)CCCCCN1C(=O)NC(c2ccc(-c3ccccc3)cc2)C(C(=O)OCc2ccccc2)=C1C` (stereo unspecified), the result in assay [1] was inactive. Also, the Potency entry in assay [3] was “inactive”.

On to `COC(=O)C1(C)C=CC2(CCCCC2)N1C(=O)c1ccccc1` (stereo unspecified), for which the molecule was called inactive in assay [1]. The Potency result in assay [3] was “inactive”.

With `COC(=O)N1[C@H](C)C=C[C@]1(Cc1ccccc1)C(=O)NCc1ccccn1`, the molecule was called inactive in assay [1]. In addition, the Potency result in [3] was “inactive”.

For the molecule `CC(=O)N1CC=CC1(CC(C)C)C(=O)NCC1CC1` (stereo unspecified), the molecule was called inactive in assay [1]. In addition, the Potency result in [3] is “inactive”.

For the molecule `CC1(C)S[C@H]2[C@@H](NC(=O)C(N)c3ccccc3)C(=O)N2[C@H]1C(=O)O` (stereo partly specified), the Potency entry in assay [4] is “inactive”.

For `COc1ccc(Cc2nnc(NC(=O)Cc3cccs3)s2)cc1`, the Potency was 1.19 µM (active) in assay [5], 16.8 µM (active) in [6], 84.9 µM (active) in assay [7] and 19 µM (active) in [8].

Regarding `CCCCCCN(C(=O)CCCCCN1C(=O)NC(c2ccc(-c3ccccc3)cc2)C(C(=O)OCc2ccccc2)=C1C)C(C(=O)NCCCC)c1ccc(OCC(=O)O)c(C(=O)O)c1` (stereo unspecified), the result in assay [1] was inactive. The Potency entry in assay [3] was “inactive”.

On to `CCN(C(=O)Cc1nc(N)n[nH]1)C1(C(=O)Nc2ccccc2)CCCCC1`, for which the Potency in assay [5] was 26.7 µM (active).

Regarding `COC(=O)CNC(=O)[C@@]1(C)C=C[C@@H](Cc2ccccc2)N1C(C)=O`, in [1], the result was inactive. The Potency entry in assay [3] was “inactive”.

With `Cn1c2ccccc2c(=O)c2c(=O)n(Cc3ccco3)c(COc3ccccc3)nc21`, the Potency in [5] was 7.52 µM (active); in assay [6], 75.2 µM (active). The call in assay [9] was inactive.

Regarding `CC(=O)N1CC=CC1(C)C(=O)O` (stereo unspecified), the call in assay [1] was inactive. Besides, the Potency entry in [3] is “inactive”.

For the molecule `COC(=O)c1ccc(C(/C=C/[C@@H](C)C(=O)N(C)C)NC(=O)OCc2ccccc2)cc1` (stereo partly specified), the outcome in assay [1] was inactive. Also, the Potency entry in assay [3] was “inactive”.

In the case of `COC(=O)[C@@]1(C)C=C[C@@H](Cc2ccccc2)N1C(=O)c1ccccc1`, the result in assay [1] was inactive. In addition, the Potency entry in assay [3] is “inactive”.

As to `COCCNC(=O)C1(CC(C)C)C=CCN1C(=O)OC` (stereo unspecified), the result in [1] was inactive. For the same molecule, the Potency entry in assay [3] was “inactive”.

Turning to `COc1ccc(CNC(=O)C(C)Cc2ccccc2)cc1O` (stereo unspecified), the result in [1] was inactive. In assay [3], the Potency result was “inactive”.

On to `CCCCCCN(C(=O)CCCCCN1C(=O)NC(c2ccc(-c3ccccc3)cc2)C(C(=O)OCc2ccccc2)=C1C)C(C(=O)NCCCC)c1cccc(C(=O)OC)c1` (stereo unspecified), for which the molecule was classed as inactive in assay [1]. For the same molecule, in [3], the Potency result is “inactive”.

Consider `CC(C)(C)OC(=O)NCCCCCNC(=O)c1[nH]cnc1C(=O)Nc1nccs1`, for which the Potency in [5] is 7.52 µM (active). Besides, the molecule was called inactive in assay [9].

For the molecule `COC(=O)CNC(=O)C1(CC(C)C)C=CCN1C(=O)c1ccccc1` (stereo unspecified), the outcome in [1] was inactive. In addition, in assay [3], the Potency result was “inactive”.

Consider `CCCCCCN(C(=O)CCCCCN1C(=O)NC(c2ccc(-c3ccccc3)cc2)C(C(=O)OCc2ccccc2)=C1C)C(C(=O)NCCCC)c1ccccc1` (stereo unspecified), for which the result in assay [1] was inactive. Further, the Potency entry in [3] was “inactive”.

For the molecule `O=C(COC(=O)c1ccc(F)cc1F)Nc1ncccn1`, the Potency is 5.97 µM (active) in assay [5] and 21.2 µM (active) in assay [6]. In addition, the outcome in assay [9] was inactive.

Turning to `COC(=O)CCCCCN1C(=O)NC(c2ccccc2)C(C(=O)OCc2ccccc2)=C1C` (stereo unspecified), the outcome in assay [1] was inactive. Further, the Potency entry in assay [3] was “inactive”.

In the case of `CCCCCCN(C(=O)CCCCCN1C(=O)NC(c2ccc(-c3ccccc3)cc2)C(C(=O)OCc2ccccc2)=C1C)C(C(=O)NCCCC)c1ccccn1` (stereo unspecified), the call in assay [1] was inactive. Besides, the Potency entry in assay [3] is “inactive”.

Take `COC(=O)N1[C@H](C)C=C[C@]1(Cc1ccccc1)C(=O)NCc1ccc(C)o1`: the molecule was classed as inactive in assay [1]. Besides, the Potency entry in [3] was “inactive”.

With `COC(=O)CNC(=O)C1(CC(C)C)C=CCN1C(C)=O` (stereo unspecified), the molecule was called inactive in [1]. Moreover, the Potency entry in assay [3] is “inactive”.
